Measured values as given in PubChem BioAssay (NCATS).
Inconclusive results are not listed. Entries that show only a call come without a potency. The source made the active and inactive calls. Unless noted, the call rests on the fitted dose curve; in most records, active means well fitted curve in the direction sought with a large enough effect; inconclusive means small, poorly fitted or top-dose-only effect, or another doubt; inactive means no such curve, though single readings can be large; an effect the other way counts as inactive or inconclusive.

Legend:
[1] = target: D(1A) dopamine receptor (Homo sapiens) (UniProt P21728); experiment: HTS Assay for Allosteric Agonists of the Human D1 Dopamine Receptor: Primary Screen for Agonists (AID 488981)
Procedure, shortened: (§1)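 Calcium flux in an inducible, force-coupled HEK293 Trex D1 line (overnight at 30 C): agonist mode is the 180 s kinetic read after compound; potentiator mode is the following 180 s read after dopamine at EC20.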

[2] = target: D(1A) dopamine receptor (Homo sapiens) (UniProt P21728); experiment: HTS Assay for Allosteric Agonists of the Human D1 Dopamine Receptor: Primary Screen for Potentiators (AID 488982)
Procedure, shortened: as §1

[3] = target: D(1A) dopamine receptor (Homo sapiens) (UniProt P21728); experiment: HTS Assay for Allosteric Agonists of the Human D1 Dopamine Receptor: Primary Screen for Antagonists (AID 488983);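 further: calcium flux response to an EC80 dopamine challenge measured with no-wash dye; nearly all actives have a fitted effect of over 65% in size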
Procedure, shortened: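 Calcium flux readout, no-wash dye, inducible HEK293 T-REx D1 line (force-coupled). Compound added after 10 s baseline, 180 s kinetic read; then dopamine at EC80, further 180 s read.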

[4] = Validation screen for small molecules that induce genotoxicity in human embryonic kidney (HEK293T) cells expressing luciferase-tagged ELG1 (AID 493106)
Procedure, shortened: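 qHTS format; 2,000 HEK293T ELG1-luc cells/well; 23 nL compound via pin tool; 16 hr, 37 °C/5% CO2; ONE-Glo, 30 min RT; luminescence read.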

[5] = target: Thyrotropin-releasing hormone receptor (Homo sapiens) (UniProt P34981); experiment: qHTS for Small Molecule Agonists and Allosteric Enhancers of Human TRH Receptor: Validation Screen for Agonists (AID 493127;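 active means calcium activation more than 3 SD above the typical response in the agonist read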;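 further: intracellular calcium rise by fluo-8 fluorescence before TRH EC20 addition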); settings: TRH receptor agonist cell assay; at 2 µM; stronger effect = higher value
Procedure, shortened: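 Read-out: intracellular calcium release measured kinetically by FDSS (fluo-8, ex 480/em 530 nm), 1 reading/s after a 10-cycle baseline. TRHR cells, 2000/well, cultured 18 h at 33.5C, dye-loaded at room temp. Compound-evoked positive calcium signal flags agonists.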

[6] = target: Galactokinase (Homo sapiens) (UniProt P51570); experiment: qHTS Validation Assay for Inhibitors of Human Galactokinase (GALK) (AID 493189)
Procedure, shortened: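 Luminescence from leftover ATP (Kinase-Glo Plus, 10 min) served as read-out after a 1 h room-temperature reaction of 5 nM GALK, 100 uM galactose and 35 uM ATP at pH8.0.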

[7] = target: Peptidyl-prolyl cis-trans isomerase NIMA-interacting 1 (Homo sapiens) (UniProt Q13526); experiment: qHTS Validation Assay to Find Inhibitors of Pin1 (AID 504536; active means well fitted inhibition curve with a large enough effect in the polarisation, with a control signal flat, not every such curve was filed as active; the % refers to the polarisation)
Procedure, shortened: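 Fluorescence polarization competition: compounds (titration) displace HiFluor-488-labeled Pin1-1b peptide from Pin1 (0.3 uM final) in pH 7.5 HEPES buffer with DTT, 10 min at room temperature; %Activity normalized to no-enzyme wells, curves fitted.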

[8] = target: Phosphoglycerate kinase, glycosomal (Trypanosoma brucei brucei) (UniProt P07378); experiment: qHTS Validation Assay to Find Inhibitors of Phosphoglycerate Kinase (AID 504547)
Procedure, shortened: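 Luminescence end-point (Kinase-Glo Plus, 10 min) after a 60 min room-temperature coupled reaction. GAPDH at 100nM final supplies 1,3-BPG to PGK. Buffer: 100mM TEA pH 7.6, 5mM MgCl2, 0.01% Tween-20. Wells lacking PGK served as controls.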

[9] = target: phosphoglycerate mutase (Leishmania major) (UniProt Q4Q090); experiment: qHTS Validation Assay to Find Inhibitors of Phosphoglycerate Mutase (AID 504548);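 further: end-point luminescence from Kinase-GloPlus after the PGAM reaction; series mostly up to about 58 µM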
Procedure, shortened: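 L. major PGAM (1.25nM final) was added to substrate buffer and pinned compound, incubated 45 minutes at room temperature, then Kinase-GloPlus added; luminescence read after 10 minutes. Buffer: 100 mM TEA pH 7.6, 5 mM MgCl2, 0.01% Tween-20.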

[10] = target: ATP-dependent 6-phosphofructokinase (Trypanosoma brucei brucei) (UniProt O15648); experiment: qHTS Assay to Find Inhibitors of T. brucei phosphofructokinase: hit validation (AID 492961);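 further: luminescence reports ADP formed as PFK phosphorylates fructose-6-phosphate with ATP; series mostly up to about 51 µM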
Procedure, shortened: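 Measures ADP output of PFK (1.25 nM) at 0.1 mM ATP, 0.5 mM F6P, pH 8.0 TEA buffer with 5 mM MgCl2. No-enzyme wells define full inhibition; uninhibited enzyme wells define zero.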

[11] = target: Ubiquitin carboxyl-terminal hydrolase 1 (Homo sapiens) (UniProt O94782); experiment: Inhibitors of USP1/UAF1: Pilot qHTS (AID 504865);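 further: rhodamine fluorescence freed from ubiquitin-rhodamine substrate followed over time; top concentration of the series differs between compounds; nearly all actives have a fitted effect of over 35% in size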
Procedure, shortened: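 1nM USP1/UAF1 + cpd, 15 min RT; start w/ Ub-Rho 150nM final; kinetic FL 480/540 nm, 6 reads q60 s. Buffer 50mM HEPES pH 7.8, 0.5mM EDTA, 1mM TCEP, 0.01% Tween-20, 0.1 mg/ml BSA.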

[12] = qHTS for Inhibitors of ATXN expression: Validation of Cytotoxic Assay (AID 588349)
Procedure, shortened: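 Cytotoxicity counter-screen: HEK293 cells exposed to compound titrations, 72 hr, 37 degrees C. Read-out is intracellular ATP (CellTiter Glo luminescence) as a viability measure.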

[13] = Nrf2 qHTS screen for inhibitors: Validation (AID 493153; active means well fitted inhibition curve with a large enough effect in the main read-out, with a control signal flat, not every such curve was filed as active; further: potency means the concentration at half of the fitted maximal effect); settings: Potency: luciferase luminescence; viability change: measured here: cytotoxicity max response
Procedure, shortened: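 Concentration-response test in A549 ARE_Fluc reporter cells (5% FBS OPTI-MEM), compound exposure 18-24 h at 37°C, 5% CO2. Cell viability measured first by CellTiter-Fluor fluorescence; ARE-driven luciferase luminescence then measured as Nrf2 activity.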

[14] = Validation screen for small molecules that induce DNA re-replication in SW480 colon adenocarcinoma cells (AID 504364)
Procedure, shortened: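 Read-out: total Hoechst intensity of nuclei by fluorescence scanning imager; hits raise the fraction of nuclei with elevated DNA content. Cells received compound for 48 hr at 37 C before a 40 min stain.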

[15] = qHTS for Inhibitors of ATXN expression: Validation (AID 588378); further: series mostly up to about 57 µM; nearly all actives have a fitted effect of over 75% in size
Procedure, shortened: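 Cells: HEK293-ATXN2-FFLuc, phenol-red free DMEM, 2 h attachment. Compound pin-transfer, 24 h, 37 degrees C, 5% CO2. CellTiter-Fluor 30 min, Ex405/Em525; Bright-Glo 5 min, luminescence 2 s exposure.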

[16] = target: ATPase family AAA domain-containing protein 5 (Homo sapiens) (UniProt Q96QE3); experiment: Validation screen for small molecules that inhibit ELG1-dependent DNA repair in human embryonic kidney (HEK293T) cells expressing luciferase-tagged ELG1 (AID 493107); further: nearly all actives have a fitted effect of over 70% in size; further: potency means the concentration at half of the fitted maximal effect
Procedure, shortened: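 ELG1-luciferase HEK293T reporter; 5-fluorouridine + compound/DMSO, 16 hr, 37 °C, 5% CO2; ONE-Glo 30 min RT; luminescence read, qHTS format.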

[17] = target: DNA dC->dU-editing enzyme APOBEC-3G (Homo sapiens) (UniProt Q9HC16); experiment: qHTS for inhibitors of Vif-A3G interactions: Validation (AID 588379)
Procedure, shortened: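 Yellow fluorescence (Ex 488, Em 500-530) of Vif-coexpressing HeLa A3G-eYFP cells, scanned by Acumen cytometer, reports blocked A3G degradation. Cells plated at 700/well overnight at 37 deg C before compound addition, then a further overnight compound incubation at 37 deg C.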

Chain of Galactokinase (Homo sapiens) (P51570 whole entry, looked up): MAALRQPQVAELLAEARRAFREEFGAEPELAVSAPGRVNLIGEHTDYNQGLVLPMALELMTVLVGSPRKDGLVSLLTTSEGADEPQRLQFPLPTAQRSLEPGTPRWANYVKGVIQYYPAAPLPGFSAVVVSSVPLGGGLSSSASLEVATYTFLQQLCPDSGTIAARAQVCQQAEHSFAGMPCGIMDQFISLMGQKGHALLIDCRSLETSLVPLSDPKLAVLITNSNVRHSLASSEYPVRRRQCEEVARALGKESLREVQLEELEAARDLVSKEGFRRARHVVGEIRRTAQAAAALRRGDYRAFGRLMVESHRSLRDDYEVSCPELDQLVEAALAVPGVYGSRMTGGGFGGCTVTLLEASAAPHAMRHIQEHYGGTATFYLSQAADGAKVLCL
Chain of Phosphoglycerate kinase, glycosomal (Trypanosoma brucei brucei) (P07378 whole entry, looked up): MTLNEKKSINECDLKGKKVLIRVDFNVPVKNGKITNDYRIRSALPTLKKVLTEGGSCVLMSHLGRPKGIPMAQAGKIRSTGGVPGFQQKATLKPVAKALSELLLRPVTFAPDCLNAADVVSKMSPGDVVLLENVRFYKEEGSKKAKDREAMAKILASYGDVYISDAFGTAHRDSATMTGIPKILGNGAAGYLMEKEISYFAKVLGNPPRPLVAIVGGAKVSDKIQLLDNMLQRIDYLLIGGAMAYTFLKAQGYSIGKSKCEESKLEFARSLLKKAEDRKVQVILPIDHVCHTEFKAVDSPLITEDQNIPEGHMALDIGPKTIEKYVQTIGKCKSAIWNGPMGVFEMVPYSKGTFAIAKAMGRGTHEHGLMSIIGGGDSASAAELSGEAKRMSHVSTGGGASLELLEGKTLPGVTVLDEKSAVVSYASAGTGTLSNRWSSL
Chain of Peptidyl-prolyl cis-trans isomerase NIMA-interacting 1 (Homo sapiens) (Q13526 whole entry, looked up): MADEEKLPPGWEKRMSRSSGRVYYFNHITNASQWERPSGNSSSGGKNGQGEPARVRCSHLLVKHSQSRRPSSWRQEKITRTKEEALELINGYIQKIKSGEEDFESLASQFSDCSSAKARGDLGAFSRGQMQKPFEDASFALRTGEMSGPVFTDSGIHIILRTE
Chain of Thyrotropin-releasing hormone receptor (Homo sapiens) (P34981 whole entry, looked up): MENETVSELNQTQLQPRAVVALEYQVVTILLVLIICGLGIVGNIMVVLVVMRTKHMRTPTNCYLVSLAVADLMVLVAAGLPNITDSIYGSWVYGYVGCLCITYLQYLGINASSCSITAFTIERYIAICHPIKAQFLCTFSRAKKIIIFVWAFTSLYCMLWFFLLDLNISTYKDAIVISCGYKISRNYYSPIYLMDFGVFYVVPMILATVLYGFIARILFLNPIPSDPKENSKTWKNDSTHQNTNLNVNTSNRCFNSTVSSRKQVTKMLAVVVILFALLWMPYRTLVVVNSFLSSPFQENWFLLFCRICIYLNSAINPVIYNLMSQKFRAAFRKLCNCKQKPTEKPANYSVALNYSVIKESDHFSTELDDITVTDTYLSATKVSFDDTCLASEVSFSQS
Chain of Ubiquitin carboxyl-terminal hydrolase 1 (Homo sapiens) (O94782 whole entry, looked up): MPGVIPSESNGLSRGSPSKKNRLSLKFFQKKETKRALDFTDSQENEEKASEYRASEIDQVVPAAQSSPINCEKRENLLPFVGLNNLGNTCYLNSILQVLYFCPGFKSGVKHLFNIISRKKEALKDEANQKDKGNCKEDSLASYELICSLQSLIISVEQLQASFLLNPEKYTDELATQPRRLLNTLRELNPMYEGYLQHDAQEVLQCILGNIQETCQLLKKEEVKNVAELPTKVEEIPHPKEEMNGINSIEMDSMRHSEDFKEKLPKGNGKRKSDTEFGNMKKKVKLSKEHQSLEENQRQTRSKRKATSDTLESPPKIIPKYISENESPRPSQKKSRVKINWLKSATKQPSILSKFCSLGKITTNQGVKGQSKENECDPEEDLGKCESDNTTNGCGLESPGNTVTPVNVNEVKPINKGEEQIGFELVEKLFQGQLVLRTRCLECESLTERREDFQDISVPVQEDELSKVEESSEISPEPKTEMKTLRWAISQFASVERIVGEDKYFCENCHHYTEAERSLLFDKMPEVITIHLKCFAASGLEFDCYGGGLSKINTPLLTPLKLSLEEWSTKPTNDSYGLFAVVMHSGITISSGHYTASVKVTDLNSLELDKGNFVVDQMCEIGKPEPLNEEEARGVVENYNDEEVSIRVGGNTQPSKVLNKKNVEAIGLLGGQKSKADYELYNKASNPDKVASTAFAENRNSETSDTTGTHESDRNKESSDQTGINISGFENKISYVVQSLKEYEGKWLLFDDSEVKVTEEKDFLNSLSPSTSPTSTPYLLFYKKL
Chain of D(1A) dopamine receptor (Homo sapiens) (P21728 whole entry, looked up): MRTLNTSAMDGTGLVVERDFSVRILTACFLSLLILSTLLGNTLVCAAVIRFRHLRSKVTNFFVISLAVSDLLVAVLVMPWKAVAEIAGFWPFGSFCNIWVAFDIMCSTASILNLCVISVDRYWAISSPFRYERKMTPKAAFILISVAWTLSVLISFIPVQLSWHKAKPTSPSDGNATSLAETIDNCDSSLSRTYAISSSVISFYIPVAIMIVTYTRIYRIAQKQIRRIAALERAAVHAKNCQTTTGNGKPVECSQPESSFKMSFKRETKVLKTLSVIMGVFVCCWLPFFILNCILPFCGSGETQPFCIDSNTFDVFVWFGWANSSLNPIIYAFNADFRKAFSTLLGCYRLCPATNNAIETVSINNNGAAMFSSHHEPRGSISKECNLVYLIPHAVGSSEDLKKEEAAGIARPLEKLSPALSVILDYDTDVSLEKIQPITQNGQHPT
Chain of phosphoglycerate mutase (Leishmania major) (Q4Q090 1-553): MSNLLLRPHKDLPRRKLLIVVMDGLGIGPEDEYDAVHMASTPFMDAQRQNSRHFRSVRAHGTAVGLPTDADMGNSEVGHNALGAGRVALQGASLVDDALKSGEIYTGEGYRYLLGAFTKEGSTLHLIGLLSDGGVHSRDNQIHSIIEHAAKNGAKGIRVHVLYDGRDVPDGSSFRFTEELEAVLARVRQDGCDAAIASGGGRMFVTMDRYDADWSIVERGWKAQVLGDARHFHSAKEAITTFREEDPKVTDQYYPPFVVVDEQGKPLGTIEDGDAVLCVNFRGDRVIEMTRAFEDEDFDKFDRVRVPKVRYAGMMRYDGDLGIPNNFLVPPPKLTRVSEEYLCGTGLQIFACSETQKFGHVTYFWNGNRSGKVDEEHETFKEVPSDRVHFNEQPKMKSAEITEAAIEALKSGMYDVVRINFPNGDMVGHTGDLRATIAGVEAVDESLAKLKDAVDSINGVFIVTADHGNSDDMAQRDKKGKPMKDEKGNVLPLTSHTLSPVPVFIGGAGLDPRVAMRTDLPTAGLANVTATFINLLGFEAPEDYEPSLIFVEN
Chain of ATP-dependent 6-phosphofructokinase (Trypanosoma brucei brucei) (O15648 whole entry, looked up): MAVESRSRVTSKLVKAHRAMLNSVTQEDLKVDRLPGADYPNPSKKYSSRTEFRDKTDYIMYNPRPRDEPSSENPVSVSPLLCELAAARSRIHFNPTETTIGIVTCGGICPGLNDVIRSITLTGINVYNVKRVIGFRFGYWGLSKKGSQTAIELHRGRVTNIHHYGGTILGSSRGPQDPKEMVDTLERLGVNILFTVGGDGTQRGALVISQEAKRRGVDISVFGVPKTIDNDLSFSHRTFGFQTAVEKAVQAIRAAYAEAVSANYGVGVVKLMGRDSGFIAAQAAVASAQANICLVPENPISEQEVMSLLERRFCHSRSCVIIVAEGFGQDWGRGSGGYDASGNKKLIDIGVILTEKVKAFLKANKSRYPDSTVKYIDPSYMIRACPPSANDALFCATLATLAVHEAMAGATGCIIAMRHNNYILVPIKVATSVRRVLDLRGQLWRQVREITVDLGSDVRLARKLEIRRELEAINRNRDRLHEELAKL
Chain of DNA dC->dU-editing enzyme APOBEC-3G (Homo sapiens) (Q9HC16 whole entry, looked up): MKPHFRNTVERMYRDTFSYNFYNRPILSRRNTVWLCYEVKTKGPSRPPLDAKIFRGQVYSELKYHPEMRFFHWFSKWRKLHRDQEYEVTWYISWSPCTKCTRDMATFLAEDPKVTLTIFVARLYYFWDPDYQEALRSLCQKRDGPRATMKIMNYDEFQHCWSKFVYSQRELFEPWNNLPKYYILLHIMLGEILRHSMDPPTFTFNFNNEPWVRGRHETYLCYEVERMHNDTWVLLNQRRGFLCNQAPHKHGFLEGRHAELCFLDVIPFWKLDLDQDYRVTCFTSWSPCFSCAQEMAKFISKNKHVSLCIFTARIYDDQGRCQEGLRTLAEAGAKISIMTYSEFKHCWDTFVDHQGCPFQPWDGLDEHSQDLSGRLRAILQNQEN

SMILES: CN(C)c1cc2c(Nc3ccc4c(cnn4Cc4ccccc4)c3)ncnc2cn1
- outcome [1]: inactive
- outcome [2]: inactive
- Potency [3]: inactive
- outcome [4]: inactive
- activation [5]: 2.12% (inactive)
- outcome [6]: inactive
- outcome [7]: inactive
- outcome [8]: inactive
- outcome [9]: inactive

SMILES: CC(NCCC(c1ccccc1)c1ccccc1)c1ccccc1 (centres undefined)
- outcome [10]: inactive

SMILES: Nc1ncnc2n[nH]c(Nc3ccc(F)cc3)c12
- outcome [1]: inactive
- outcome [2]: inactive
- Potency [3]: inactive
- outcome [4]: inactive
- outcome [7]: inactive
- outcome [8]: inactive
- outcome [9]: inactive
- Potency [11]: inactive
- outcome [12]: inactive

SMILES: O=[N+]([O-])c1ccc(-c2nc(-c3ccc(F)cc3)c(-c3ccncc3)[nH]2)cc1
- outcome [1]: inactive
- Potency [3]: inactive
- outcome [4]: inactive
- activation [5]: 4.88% (inactive)
- Potency [13]: 16.4 µM (active)
- viability change [13]: -1.66%
- outcome [6]: inactive
- outcome [14]: inactive
- outcome [8]: inactive
- outcome [9]: inactive
- outcome [12]: inactive
- Potency [15]: inactive

SMILES: COc1cccc2c1[C@@H]1CN(CCCCn3c(=O)[nH]c4c(sc5ncc(-c6ccccc6)nc54)c3=O)C[C@@H]1CO2
- outcome [1]: inactive
- outcome [2]: inactive
- Potency [3]: inactive
- outcome [4]: inactive
- Potency [16]: 23.1 µM (active)
- activation [5]: 0.5% (inactive)
- outcome [6]: inactive
- outcome [14]: inactive
- outcome [7]: inactive
- outcome [8]: inactive
- outcome [9]: inactive
- Potency [11]: inactive

SMILES: CCCCCCCCCCCCCCCC[n+]1ccccc1
- outcome [10]: inactive

SMILES: COC(=O)C1=CO[C@@H](O)[C@@H]2C(CO)=CC[C@H]12
- outcome [1]: inactive
- outcome [2]: inactive
- Potency [3]: inactive
- outcome [4]: inactive
- Potency [16]: inactive
- Potency [13]: inactive
- viability change [13]: -6.84%
- outcome [7]: inactive
- outcome [8]: inactive
- outcome [9]: inactive
- Potency [11]: inactive
- outcome [12]: inactive
- Potency [15]: inactive

SMILES: CC(C)N(CCC(=O)c1ccc2ccccc2c1)Cc1ccccc1
- outcome [1]: inactive
- outcome [2]: inactive
- outcome [4]: inactive
- activation [5]: 3.12% (inactive)
- Potency [13]: inactive
- viability change [13]: -0.356%
- outcome [6]: inactive
- outcome [14]: inactive
- outcome [7]: inactive
- outcome [8]: inactive
- outcome [17]: inactive

SMILES: O=[N+]([O-])c1ccc(O)c2ncccc12
- outcome [10]: inactive
